Results taken from PubChem BioAssay.
Activity calls are given as the source filed them.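 How the source made its calls: active means growth inhibition above 50% at the single 2 µM test dose, taken to imply half-maximal potency below 2 µM; inactive means the rest.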

test: antimalarial activity against Dd2 strain (AID 2302);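 further: 0% = DMSO untreated growth and 100% = chloroquine plus artemisinin killed control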; details: P. falciparum Dd2 in RBCs, LDH growth readout, 72 h; at 2 µM; active compounds read high

Row | SMILES | growth inhibition
1 | O=C(/C=C/c1ccc(Cl)c(Cl)c1)N1CCC(CCCN2CCC(c3c[nH]c4ccc(O)cc34)CC2)CC1 | 99% (active)
2 | C=CCOC(=O)N1CCC(CNCc2cccc(-c3ccc(-c4nc5c(C)cccc5[nH]4)cc3)c2)C1 (centres undefined) | 82% (active)
3 | CO/C(=C\C=C\c1cc2cc(Cl)c(Cl)cc2[nH]1)C(=O)NC1C[C@H]2CCC[C@@H](C1)N2C (some centres undefined) | 51% (active)
4 | Nc1ncc(-c2ccccc2)cc1-c1nc2cc(Cl)c(F)cc2[nH]1 | 91% (active)
5 | Cc1cccc2[nH]c(-c3ccc(-c4ccc(CN5CC(C)OC(C)C5)cc4)cc3)nc12 (centres undefined) | 96% (active)
6 | CCCCCc1cnc2nc(N)nc(N)c2c1 | 6% (inactive)
7 | Nc1cccc(CNCc2cccc(-c3ccc(-c4nc5ccccc5[nH]4)cc3)c2)c1 | 92% (active)
8 | CCCC(CCC)n1ccc2c3c(N)nc(N)nc3ccc21 | 97% (active)
9 | COc1cccc(OC)c1C(=O)N1CCC2(CC1)C(=O)N(CC(=O)NC1CCCCC1)CN2c1ccccc1 | 91% (active)
10 | Cc1cc(N[C@@H](Cc2ccccc2)C(=O)NCc2cccs2)nc(NCCc2ccccn2)n1 | 49% (inactive)
11 | OCC1CCN(Cc2ccc(-c3ccc(-c4nc5ccccc5[nH]4)cc3)cc2)CC1 | 84% (active)
12 | COc1cc(C(=O)N2COCC(CCCN3CCC(N4CCCC4)CC3)(c3ccc(Cl)c(Cl)c3)C2)cc(OC)c1OC (centres undefined) | 70% (active)
13 | COc1ccc2c(CCNc3nc(SC)ncc3C(=O)NCCc3ccc(F)cc3)c[nH]c2c1 | 49% (inactive)
14 | CCn1c(C2CCN(CCC3CCN(C(=O)/C=C/c4ccc(Cl)c(Cl)c4)CC3)CC2)nc2ccccc21 | 0% (inactive)
15 | CCN(CC)CCN(Cc1ccc(-c2ccc(C(F)(F)F)cc2)cc1)C(=O)Cn1c(/C=C/c2ccco2)nc(=O)c2ccccc21 | 86% (active)
16 | CC(=O)Nc1ccc(CN2CCCN(c3cc(NC(=O)c4cccc(C)c4)ccn3)CC2)cc1 | 10% (inactive)
17 | O=C(NC1CC1)c1ccc(N2CCCC(COc3ccc4c(c3)CCCC4)C2)nc1 (centres undefined) | 65% (active)
18 | CC(C)(C)c1ccccc1OCCCON1C(N)=NC(N)=NC1(C)C | 98% (active)
19 | O=C(Nc1ccccc1)Nc1cccc(-c2cccc(-c3nc4ccc(F)cc4[nH]3)c2)c1 | 41% (inactive)
20 | CC(C)c1ccc(NC(=O)c2ccc(C(=O)NC3CCN(Cc4ccsc4)C3)cc2)cc1 (centres undefined) | 28% (inactive)

Row | SMILES | growth inhibition
21 | O=C(Nc1ccc(C(F)(F)F)cc1)NC1CCN(c2ccnc3ccccc23)C1 (centres undefined) | 89% (active)
22 | C=CCOc1ccc(CNC2CCN(Cc3ccccc3)CC2)cc1Br | 8% (inactive)
23 | COc1cccc(CN2CCCN(Cc3cccc(NC(=O)c4ccc(Cl)c(Cl)c4)c3)CC2)c1 | 11% (inactive)
24 | Cc1cc2ccc(/C=C/C(=O)NC3CCC(CCN4CCc5ccc(C#N)cc5CC4)CC3)cc2[nH]1 (centres undefined) | 56% (active)
25 | CCC1N=C(N)N=C(N)N1OCCCOc1c(Cl)cc(Cl)cc1Cl (centres undefined) | 96% (active)
26 | NC(N)=NN=Cc1ccc2c(c1)Cc1ccccc1-2 | 81% (active)
27 | Cc1ccc(S(=O)(=O)N(CCCNCc2cccc(O)c2)c2ccccc2)cc1 | 94% (active)
28 | COc1cc(F)c2ncc(C#N)c(CCN3CCC(NCc4ccc5c(c4)OCCO5)CC3)c2c1 | 59% (active)
29 | Nc1nc(N)c2c(Cl)c(N(Cc3ccccc3)Cc3ccccc3)ccc2n1 | 2% (inactive)
30 | CCCN(CC1CC1)c1nc(C)nc2c(-c3ccccc3)cc(C)cc12 | 78% (active)
31 | COc1ccc(-c2nc3c(N)nc(N)nc3nc2C(C)C)cc1 | -4% (inactive)
32 | O=C(/C=C/c1ccc(C(F)(F)F)cc1)NCCCCCN1CCN(C(=O)Nc2ccc(Cl)cc2)CC1 | -4% (inactive)
33 | Oc1ccc(Nc2nc(N3CCCC3)c3ccccc3n2)cc1 | 100% (active)
34 | CCc1sc(CN(CCCNc2cc(=O)c3ccccc3[nH]2)Cc2sc(CC)c(Br)c2-c2ccsc2)c(-c2ccsc2)c1Br | 98% (active)
35 | COc1ccc(C(=O)N[C@@H](CC(C)C)C(=O)NC2CC[C@@H](C)N(C(=O)Nc3ccc(Cl)cc3)CC2=O)cc1OCCN1CCOCC1 (some centres undefined) | 91% (active)
36 | C[C@@H]1CN(c2ccnc3ccc(Sc4ccc(Oc5ccccc5)cc4)cc23)C[C@H](C)N1 | 99% (active)
37 | O=C(Nc1ccc2c(c1)CCNCC2)Nc1ccc2ccccc2c1 | 23% (inactive)
38 | O=C1CC(C(=O)Nc2cccc(-c3cccc(-c4nc5ccccc5[nH]4)c3)c2)c2ccccc2N1 (centres undefined) | 32% (inactive)
39 | CC(=O)c1cccc2[nH]c(C(=O)NC3CCC(CCN4CCc5ccc(C#N)cc5C4)CC3)cc12 (centres undefined) | 0% (inactive)
